{
  "source": "PubChem BioAssay AID493029",
  "about": "(Johns Hopkins Ion Channel Center, 2011)",
  "note": "Out of some 1,000 compounds screened, about 140 (14%) were called active. No rule for the calls is given here. Shown is part of a subset that was picked to be rich in actives.",
  "data": [
    {"experiment": "thallium flux change in parental CHO cells, counter-screen for KCNQ2 inhibitor project (AID 493029);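 as to activity change: 0% = vehicle negative controls with stimulus buffer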", "details": "at 10 µM; active compounds read low", "values": [
      {"smiles": "CN(C)CC1Oc2ccccc2OC1(O)c1ccccc1", "note": "(configuration not stated)", "activity change": "-23% (active)"},
      {"smiles": "O=C(NC(c1ccc(Cl)cc1)P(=O)(Oc1ccccc1)Oc1ccccc1)OCc1ccccc1", "note": "(configuration not stated)", "activity change": "inactive"}
    ]}
  ]
}
